Inconclusive results are not listed. Values without a mark were called inactive. Active and inactive are the calls of the source. Calls come from the whole dose curve; as a rule, active = well fitted inhibition curve with a large enough effect in the repeat runs; inconclusive = weak or mixed curves; inactive = flat fitted curve, though single readings scatter.
target: Cytochrome P450 2D6 (Homo sapiens) (UniProt P10635); test: Cytochrome P450 family 2 subfamily D member 6 (CYP2D6) small molecule antagonists: luciferase biochemical (cell-free) qHTS assay (AID 1645840); details: P450-Glo CYP2D6 enzyme, luciferin luminescence, 1 h; series mostly up to 57.4 µM; activity change, negative = inhibition: at the top concentration; note: nearly all actives have a fitted effect of over 55% in size
Sequence (P10635 whole entry, looked up): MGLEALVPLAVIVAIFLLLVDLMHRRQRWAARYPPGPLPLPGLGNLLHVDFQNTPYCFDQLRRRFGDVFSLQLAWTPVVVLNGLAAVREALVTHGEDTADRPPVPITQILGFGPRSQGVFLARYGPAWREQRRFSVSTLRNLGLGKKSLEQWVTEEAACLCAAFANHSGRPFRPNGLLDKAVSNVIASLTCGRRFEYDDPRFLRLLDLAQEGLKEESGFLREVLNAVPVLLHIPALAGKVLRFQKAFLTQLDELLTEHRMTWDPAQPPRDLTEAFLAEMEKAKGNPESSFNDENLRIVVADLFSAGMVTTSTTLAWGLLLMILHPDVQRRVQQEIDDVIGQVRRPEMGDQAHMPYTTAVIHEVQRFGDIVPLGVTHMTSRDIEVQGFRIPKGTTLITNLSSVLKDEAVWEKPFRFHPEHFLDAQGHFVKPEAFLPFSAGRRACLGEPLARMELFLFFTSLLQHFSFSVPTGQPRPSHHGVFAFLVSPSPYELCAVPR
Procedure: National Center for Advancing Translational Sciences [NCATS] Assay Overview: Cytochrome P450 (CYP) enzymes are membrane-bound hemeproteins that play a key role in metabolism of drugs and xenobiotics. Assaying the effect of chemicals on CYP isozymes is useful to minimize the adverse drug reactions and toxicities in drug development process. Chemical compounds were tested for their effect on CYP enzyme activities by using P450-Glo (TM) screening systems (Promega Corporation, Madison, WI). These systems provide a luminescent method containing proluciferin substrates and are converted to luciferin products by CYP isozymes. The luciferin products formed are detected with a luciferin detection reagent, and the amount of light produced is proportional to CYP activity. P450-Glo (TM) CYP2D6 screening system (Catalog. No. V9890) was used to detect the compounds that interfere in CYP2D6 activity.
Assay Protocol Summary: Two ul of enzyme-substrate mix was dispensed into medium binding white/solid 1536-well plates (Greiner Bio-One North America Inc., Monroe, NC) using a Flying Reagent Dispenser (FRD, Aurora Discovery, San Diego, CA). […] The assay plates were incubated at room temperature for 10 min. Then 2 ul of NADPH regeneration solution was added to each well of the assay plates using an FRD and incubated at room temperature for 1 h. The reaction was stopped by adding 4 ul of detection reagent using an FRD and after 20 min incubation at room temperature, the luminescence signal was measured using a ViewLux plate reader (Perkin Elmer, Shelton, CT). Data were expressed as relative luminescence units.
% is set by controls: 0 for no effect and ±100 for the full control effect; potency is the fitted concentration of half-maximal effect.

Structure (SMILES)	activity change, negative = inhibition	Potency
COc1ccc(N2CCN(C(=O)c3cc4c(s3)-c3ccccc3S(=O)(=O)C4)CC2)cc1	-2.82%	–
O=C(NCCCN1CCOCC1)c1cnn2c(-c3ccccc3)cc(-c3ccccc3)nc12	-24%	–
C[C@H](Nc1ncnc2nc[nH]c12)c1cc2cccc(Cl)c2c(=O)n1-c1ccccc1	-0.73%	–
Nc1ncnc2c1c(-c1ccc(Cl)cc1)nn2-c1cccc(-c2cnnn2Cc2cccc(-c3ccccc3)c2)c1	9.49%	–
O=C(Nc1ccc(Cl)cc1)c1ccccc1NCc1ccncc1	–	0.169 µM (active)
CN1CCN(S(=O)(=O)c2ccc(-c3cnc(N)c(C(=O)Nc4cccnc4)n3)cc2)CC1	3.62%	–
Nc1nc2c(cnn2CCCc2ccc(O)cc2)c2nc(-c3ccco3)nn12	-3.53%	–
CCC(C)CNCC(=O)N1CCc2sccc2C1COc1cccc(C)c1 (stereo not given)	–	0.0952 µM (active)
CCOc1cccc(NC(=O)c2ccc(N3CCCC3)c(C(F)(F)F)c2)c1	-28.6%	–
O=C1C(c2[nH]c3ccc(S(=O)(=O)O)cc3c2O)=Nc2ccc(S(=O)(=O)O)cc21	-24.5%	–
Oc1cccc(C2NC(=S)Nc3cccc(F)c32)c1 (stereo not given)	–	7.56 µM (active)
COc1ccccc1S(=O)(=O)Nc1ccc2c(c1)CN(C)C(=O)N2	-1.75%	–
CCC(CC)Nc1nc(C)c(-c2ccc(OC(F)(F)F)cc2OC)nc1OC	1.57%	–
Cc1cc(F)ccc1[C@H]1C[C@@H](N2CCN3C(=O)CC[C@H]3C2)CCN1C(=O)N(C)[C@H](C)c1cc(C(F)(F)F)cc(C(F)(F)F)c1	–	13.5 µM (active)
CCOc1ccc(CCNC(=O)c2cc3sc(Cl)cc3n2C)cc1OCC	-19%	–
O=c1nc(-c2ccccn2)sc2ccccc12	-10.7%	–
CCC[C@H](N[C@H]1CCc2cc(F)cc(F)c2C1)C(=O)Nc1cn(C(C)(C)CNCC(C)(C)C)cn1	-20%	–
O=C(Nc1cccnn1)N1CCN(c2nccc(-c3ccc(F)c(F)c3)n2)CC1	3.65% [at 115 µM]	–
N#Cc1cc(C2=Nc3ccc(Br)cc3NC(=O)C2)ccn1	–	0.477 µM (active)
CC(C)S(=O)(=O)c1ccc2nccc(Nc3ccc4scnc4c3)c2c1	–	10.7 µM (active)

Structure (SMILES)	activity change, negative = inhibition	Potency
Cc1ccc(C(=O)Nc2ccc(CN3CCN(C)CC3)c(C(F)(F)F)c2)cc1C#Cc1cnc2[nH]ncc2c1	–	16.9 µM (active)
COc1ccc2nc(-c3cc(OC)c(OC)c(OC)c3)cc(C(=O)NCC(=O)Nc3ccc(C(C)=O)cc3)c2c1	3.47%	–
CN1CCN(C(=O)CN[C@@H]2C[C@H]2c2ccc(OCc3ccccc3)cc2)CC1	–	10.7 µM (active)
CCc1ccc(-c2nc(CSCC(=O)NCCc3ccccc3)c(C)o2)cc1	–	15.1 µM (active)
CCN1CCN(Cc2ccc(C(=O)Nc3ccc(C)c(Oc4ccc5c(c4)CC(=O)N5)c3)cc2C(F)(F)F)CC1	–	16.9 µM (active)
COc1ccccc1-c1ccc(-c2cn(C(=O)N3CCCCC3Cc3ccccc3)nn2)cc1 (stereo not given)	7.55%	–
COCCCNC(=O)c1ccc(Cn2c(=O)c3ccccc3n(Cc3ccc(C(C)C)cc3)c2=O)cc1	-4.83%	–
Cn1nc(-c2ccc(C(F)(F)F)cc2)nc2c(=O)n(C)c(=O)nc1-2	–	0.239 µM (active)
NS(=O)(=O)c1ccc(N2CCN(CC[C@@H]3OCCc4ccccc43)CC2)cc1	–	23.9 µM (active)
CC(C)(O)c1ccn2c(-c3ccc(F)c(-c4ccc(F)cc4C#N)c3)cnc2c1F	–	19 µM (active)
NCC1CCN(c2nccc(-c3ccc4ccccc4c3)n2)CC1	–	9.52 µM (active)
CC1(C)Oc2ncnc(N)c2N=C1c1ccc(C23CCC(CC(=O)O)(CC2)CC3)cc1	-13.6%	–
CN(C)CCN(Cc1ccc(-c2ccc(CNCCc3ccccc3)cc2)cc1)C(=O)CCC1CCCC1	–	0.601 µM (active)
CCc1cc2c(cc1CC)CC(NCC(O)c1ccc(O)c3[nH]c(=O)ccc13)C2 (stereo not given)	–	9.52 µM (active)
CCCCc1ccc(NS(=O)(=O)c2ccc(F)cc2)cc1	–	9.52 µM (active)
CC(C)c1noc(C2CCN(c3ncnc(Nc4ccc(S(C)(=O)=O)cc4F)c3[N+](=O)[O-])CC2)n1	12.9%	–
FC(F)(F)c1ccccc1-c1cc(C(F)(F)F)c2nc(C3=NOC4(CCCCC4)C3)[nH]c2c1	18.9%	–
Cc1nc(C(=O)N2CCC[C@H]2Cc2nnc(-c3ccccc3)o2)c(-c2ccccc2F)s1	-17%	–
CCCCC1CCN(CCCN2C(=O)CCc3ccccc32)CC1	–	0.756 µM (active)
Cc1cc(C(=O)Nc2cc(Nc3ccc4c(/C=C/c5ccccn5)n[nH]c4c3)ccc2F)n(C)n1	–	7.56 µM (active)
